# Experimental data published in PubChem BioAssay (NCATS).
# Inconclusive results are not listed. Entries that show only a call come without a potency. Activity calls are given as the source filed them. Unless noted, calls come from the whole dose curve; as a rule, active = well fitted curve in the direction sought with a large enough effect in the repeat runs; inconclusive = weak or mixed curves; inactive = no such curve, though single readings can be large; an effect the other way counts as inactive or inconclusive.
# Test: qHTS for Activators of Parkin Expression: LOPAC Validation Assay (FLuc Reporter) (AID 720573; active = well fitted curve in the direction sought with a large enough effect; an effect the other way counts as inactive or inconclusive; note: potency is the fitted concentration of half-maximal effect)
# Details: Cell line, PRKN promoter firefly luciferase reporter; series mostly up to 46.1 µM
# Procedure, shortened: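 FLuc luminescence read-out from a neuronal line expressing a Parkin-promoter-driven coincidence reporter. Cells treated 24 h at 37 C, 5% CO2 with compounds at 7 concentrations; signal increase normalized to DMSO and positive control.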
row,Compound,Potency
1,Cc1cn([C@H]2C[C@H](N=[N+]=[N-])[C@@H](CO)O2)c(=O)[nH]c1=O,inactive
2,CC(C(=O)O)c1cccc(C(=O)c2ccccc2)c1 (stereo not drawn),inactive
3,O=c1[nH]cc(F)c(=O)[nH]1,inactive
4,Nc1ccn([C@H]2CC[C@@H](CO)O2)c(=O)n1,inactive
5,CC(CCc1ccc(O)cc1)NCCc1ccc(O)c(O)c1 (stereo not drawn),inactive
6,CCc1cccc2c3c([nH]c12)C(CC)(CC(=O)O)OCC3 (stereo not drawn),inactive
7,CCC1(c2ccccc2)C(=O)NCNC1=O,inactive
8,CC(C)NCC(O)c1ccc(O)c(O)c1 (stereo not drawn),inactive
9,O=c1c(-c2ccc(O)cc2)coc2cc(O)cc(O)c12,8.2 µM (active)
10,Cc1ccccc1N1C(=O)c2cc(S(N)(=O)=O)c(Cl)cc2NC1C (stereo not drawn),inactive
11,NC(=O)OCC(COC(N)=O)c1ccccc1,inactive
12,NS(=O)(=O)c1cc2c(cc1Cl)NCNS2(=O)=O,inactive
13,COc1ccc(CCN(C)CCCC(C#N)(c2ccc(OC)c(OC)c2)C(C)C)cc1OC (stereo not drawn),inactive
14,CN(C)CCCN1c2ccccc2CCc2ccc(Cl)cc21,inactive
15,COc1ccc2[nH]cc(CCNC(C)=O)c2c1,inactive
16,Cn1c(=O)c2c(ncn2C)n(C)c1=O,inactive
17,Cc1cn([C@H]2C=C[C@@H](CO)O2)c(=O)[nH]c1=O,inactive
18,CN1CCN(CCCN2c3ccccc3Sc3ccc(Cl)cc32)CC1,inactive
19,CN(C)c1nc(N(C)C)nc(N(C)C)n1,inactive
20,NCCS(=O)(=O)O,inactive
21,Clc1ccc(C(c2ccccc2Cl)C(Cl)Cl)cc1 (stereo not drawn),inactive
22,O=C1c2c(O)ccc(O)c2C(=O)c2c(NCCNCCO)ccc(NCCNCCO)c21,inactive
23,COc1nc(C)nc(Cl)c1NC1=NCCN1,inactive
24,Nc1c2c(nc3ccccc13)CCCC2,inactive

# Test: qHTS assay for small molecule agonists of the antioxidant response element (ARE) signaling pathway measured by Nrf2-dependant transcriptional activity (AID 720636);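 note: HepG2 cells with an ARE-driven luciferase reporter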
# Details: ARE-luc HepG2, Nrf2 luciferase reporter, 16 h; series mostly up to 92.4 µM
# Procedure, shortened: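 Nrf2-dependent transcription is measured in ARE-luc HepG2 cells: compound is applied for 16 hr at 37 C after a 6 hr attachment period, and luciferase activity is quantified by luminescence using ONE-Glo.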
row,Compound,outcome
1,Cc1cn([C@H]2C[C@H](N=[N+]=[N-])[C@@H](CO)O2)c(=O)[nH]c1=O,inactive
2,O=c1[nH]cc(F)c(=O)[nH]1,inactive
3,Nc1ccn([C@H]2CC[C@@H](CO)O2)c(=O)n1,inactive
4,CCC1(c2ccccc2)C(=O)NCNC1=O,inactive
5,CC(C)NCC(O)c1ccc(O)c(O)c1 (stereo not drawn),inactive
6,NS(=O)(=O)c1cc2c(cc1Cl)NCNS2(=O)=O,inactive
7,Cc1ccc(-c2cc(C(F)(F)F)nn2-c2ccc(S(N)(=O)=O)cc2)cc1,inactive
8,COc1ccc(CCN(C)CCCC(C#N)(c2ccc(OC)c(OC)c2)C(C)C)cc1OC (stereo not drawn),inactive
9,COc1ccc2[nH]cc(CCNC(C)=O)c2c1,inactive
10,Cn1c(=O)c2c(ncn2C)n(C)c1=O,inactive
11,Cc1cn([C@H]2C=C[C@@H](CO)O2)c(=O)[nH]c1=O,inactive
12,NCCS(=O)(=O)O,inactive
13,Clc1ccc(C(c2ccccc2Cl)C(Cl)Cl)cc1 (stereo not drawn),inactive
14,Nc1c2c(nc3ccccc13)CCCC2,inactive
